Calls of active or inactive are those of the source.
How the values were obtained:
[1] = small molecules captured by biotinylated probe aFSTL3 – biochemical, small-molecule microarray, fluorescence 635/667, stem cell growth factor project, primary screen (AID 1064); conditions: higher = more signal;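 note: measures binding of the biotinylated anti-FSTL3 antibody to printed compounds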
[2] = binders from COS7 lysate, DM2A8 probe, primary screen, torsin A project, cell lysate, small-molecule microarray, fluorescence 635/667 (AID 1065); conditions: higher = more signal, COS7 lysate expressing mutant human TOR1A
[3] = small molecules captured by biotinylated probe aFGF2 – biochemical, small-molecule microarray, fluorescence 635/667, stem cell growth factor project, primary screen (AID 1067); conditions: higher = more signal;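 note: measures binding of biotinylated aFGF2 protein to printed compounds on slides; z-score merges feature fluorescence and signal-to-noise across triplicate slides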
[4] = small molecules captured by biotinylated probe aFGF10 – biochemical, small-molecule microarray, fluorescence 635/667, stem cell growth factor project, primary screen (AID 1071); conditions: higher = more signal;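 note: score merges 667 nm spot intensity and signal to noise from triplicate slides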
[5] = target: Neurogenic locus notch homolog protein 2 (Homo sapiens) (UniProt Q04721); experiment: small molecules binding Notch2 protein – biochemical, small-molecule microarray, 635 nm fluorescence, stem cell growth factors, primary screen (AID 1073); conditions: higher = more signal
Chain of Neurogenic locus notch homolog protein 2 (Homo sapiens) (Q04721 whole entry, looked up, canonical isoform): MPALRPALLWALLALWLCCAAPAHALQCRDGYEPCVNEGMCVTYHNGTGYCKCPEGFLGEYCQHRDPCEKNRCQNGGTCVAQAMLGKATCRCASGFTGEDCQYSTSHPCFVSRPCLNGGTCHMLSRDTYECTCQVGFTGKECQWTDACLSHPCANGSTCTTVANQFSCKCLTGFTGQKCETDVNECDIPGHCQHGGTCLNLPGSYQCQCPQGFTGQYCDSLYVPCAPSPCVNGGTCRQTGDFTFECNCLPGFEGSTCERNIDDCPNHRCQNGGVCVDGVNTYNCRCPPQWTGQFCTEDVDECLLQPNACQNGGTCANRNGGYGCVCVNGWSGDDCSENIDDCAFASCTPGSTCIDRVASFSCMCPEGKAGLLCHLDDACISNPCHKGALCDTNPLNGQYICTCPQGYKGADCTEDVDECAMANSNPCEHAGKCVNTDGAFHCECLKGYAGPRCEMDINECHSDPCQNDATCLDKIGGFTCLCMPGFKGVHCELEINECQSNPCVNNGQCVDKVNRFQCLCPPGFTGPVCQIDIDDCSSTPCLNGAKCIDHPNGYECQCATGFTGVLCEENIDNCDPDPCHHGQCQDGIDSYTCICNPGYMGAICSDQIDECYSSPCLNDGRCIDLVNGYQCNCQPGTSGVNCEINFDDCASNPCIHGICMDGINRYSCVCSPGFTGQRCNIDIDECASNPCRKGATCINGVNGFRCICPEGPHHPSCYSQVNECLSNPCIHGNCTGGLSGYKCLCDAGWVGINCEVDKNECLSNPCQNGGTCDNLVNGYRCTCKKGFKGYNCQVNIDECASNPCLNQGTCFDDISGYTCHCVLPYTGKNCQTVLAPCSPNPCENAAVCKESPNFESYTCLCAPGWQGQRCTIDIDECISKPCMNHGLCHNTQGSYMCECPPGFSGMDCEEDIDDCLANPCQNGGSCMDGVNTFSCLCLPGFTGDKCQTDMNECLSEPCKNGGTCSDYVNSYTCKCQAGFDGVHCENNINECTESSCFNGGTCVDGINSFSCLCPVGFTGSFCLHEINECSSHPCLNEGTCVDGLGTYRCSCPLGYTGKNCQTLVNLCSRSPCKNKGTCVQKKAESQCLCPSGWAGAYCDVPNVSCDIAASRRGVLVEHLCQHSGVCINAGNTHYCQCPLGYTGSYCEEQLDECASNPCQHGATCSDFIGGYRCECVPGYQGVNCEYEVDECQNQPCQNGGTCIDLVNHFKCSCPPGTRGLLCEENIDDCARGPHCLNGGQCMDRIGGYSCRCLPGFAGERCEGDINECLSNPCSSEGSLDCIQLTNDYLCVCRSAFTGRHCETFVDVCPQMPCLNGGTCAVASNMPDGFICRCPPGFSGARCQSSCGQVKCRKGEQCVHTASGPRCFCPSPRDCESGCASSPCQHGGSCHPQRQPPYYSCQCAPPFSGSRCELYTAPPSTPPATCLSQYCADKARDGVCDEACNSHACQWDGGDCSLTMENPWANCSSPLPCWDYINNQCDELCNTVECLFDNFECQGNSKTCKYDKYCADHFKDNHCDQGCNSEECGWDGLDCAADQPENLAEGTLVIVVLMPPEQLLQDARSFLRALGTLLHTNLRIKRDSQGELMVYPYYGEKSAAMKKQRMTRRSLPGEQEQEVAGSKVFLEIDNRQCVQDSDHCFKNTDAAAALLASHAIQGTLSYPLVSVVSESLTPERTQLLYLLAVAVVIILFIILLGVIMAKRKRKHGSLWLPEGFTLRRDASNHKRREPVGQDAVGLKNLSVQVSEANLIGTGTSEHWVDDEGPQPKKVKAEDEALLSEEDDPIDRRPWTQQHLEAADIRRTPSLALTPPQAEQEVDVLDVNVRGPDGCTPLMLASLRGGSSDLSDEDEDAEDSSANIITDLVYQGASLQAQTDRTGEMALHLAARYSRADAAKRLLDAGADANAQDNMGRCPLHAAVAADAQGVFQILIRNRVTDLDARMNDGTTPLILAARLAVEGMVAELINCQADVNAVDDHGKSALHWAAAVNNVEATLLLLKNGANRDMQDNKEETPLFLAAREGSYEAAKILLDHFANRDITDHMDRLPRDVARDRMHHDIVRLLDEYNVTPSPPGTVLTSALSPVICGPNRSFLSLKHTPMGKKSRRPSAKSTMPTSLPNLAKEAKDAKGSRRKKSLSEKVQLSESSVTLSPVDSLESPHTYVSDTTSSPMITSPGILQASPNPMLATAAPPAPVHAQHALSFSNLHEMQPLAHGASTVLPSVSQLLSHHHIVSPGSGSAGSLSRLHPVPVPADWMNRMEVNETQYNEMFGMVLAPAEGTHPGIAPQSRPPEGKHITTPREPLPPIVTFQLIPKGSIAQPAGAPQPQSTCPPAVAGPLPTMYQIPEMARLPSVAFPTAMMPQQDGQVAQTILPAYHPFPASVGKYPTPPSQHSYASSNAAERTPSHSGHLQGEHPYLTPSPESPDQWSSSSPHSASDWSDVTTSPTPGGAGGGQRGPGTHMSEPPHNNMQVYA

[6] = target: Pro-neuregulin-1, membrane-bound isoform (Homo sapiens) (UniProt Q02297); experiment: small molecules binding neuregulin-1 protein – biochemical, small-molecule microarray, fluorescence 635/667, psychiatric disease protein project, primary screen (AID 1075); conditions: NRG1 binding, 635 nm fluorescence, higher = more signal;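 note: score combines 667 nm spot fluorescence with signal to noise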
[7] = system: Neuregulin-1 EGF-like domain; experiment: small molecules binding NRG1 EGF domain – biochemical, small-molecule microarray, 635 nm fluorescence, primary screen (AID 1081); conditions: higher = more signal;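 note: binding of the protein to compounds printed on small-molecule microarray slides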
[8] = FRG1 expression reporter modulators in myotubes – cell-based, C2C12 myotubes, firefly/Renilla luciferase, luminescence, FRG1 inhibition for FSHD, primary screen (AID 1084); conditions: FRG1 promoter luciferase, higher = more signal, called active from +8 up or from −8 down
[9] = small molecules captured by biotinylated probe aFST – biochemical, small-molecule microarray, fluorescence 635/667, stem cell growth factor project, primary screen (AID 1086); conditions: higher = more signal;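 note: score merges 667 nm fluorescence with signal-to-noise of each printed compound spot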
[10] = binders of probe aHhip on microarray, primary screen, stem cell growth factor project, biochemical, small-molecule microarray, fluorescence 635/667 (AID 1087); conditions: higher = more signal;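 note: score merges spot fluorescence at 667nm with spot signal to noise ratio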
[11] = system: PRMT1 (protein arginine N-methyltransferase 1); experiment: small molecules binding arginine methyltransferase PRMT1 – biochemical, small-molecule microarray, 635 nm fluorescence, primary screen (AID 1088); conditions: higher = more signal;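 note: binding of Prmt1 protein to compounds spotted on small-molecule microarray slides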
[12] = growth effects on S. cerevisiae YJM789 – YJM789 clinical isolate, OD600, 24 h, basal, primary screen (AID 1089); conditions: higher = more signal, called active from +8 up or from −8 down;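 note: growth of clinical yeast isolate S. cerevisiae YJM 789 seeded 1000 cells per well; test concentration not given here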
[13] = S. pombe growth modifiers, basal conditions – strain 972, OD600, 24 h, no modulator, primary screen (AID 1090);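 note: basal condition with compound alone and no growth modifier present; test concentration not given here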; conditions: S. pombe 972 growth, higher = more signal, called active from +8 up or from −8 down
[14] = budding yeast growth modifiers under rapamycin – strain BY4716, OD600, 96 h, primary screen (AID 1091); note: test concentration not given here; conditions: S. cerevisiae BY4716 + rapamycin, higher = more signal, called active from +8 up or from −8 down
[15] = target: Torsin-1A-interacting protein 2 (Homo sapiens) (UniProt Q8NFQ8); experiment: small molecules binding lysate-expressed LULL1 – cell lysate, human LULL1 lysate, 635/667 nm fluorescence, primary screen (AID 1092); conditions: small-molecule microarray, hLULL1 lysate binding, 635 nm fluorescence; higher = more signal;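 note: probe is lysate of COS7 cells overexpressing human LULL1; score merges per-feature 667 nm fluorescence with signal-to-noise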
[16] = optical density change of DRC41 E. coli – strain DRC41, OD650, 24 h, E. coli filamentation project, primary screen (AID 1093);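 note: MC1000 strain lacking acrAB efflux and sulA so SOS filamentation is blocked; test concentration not given here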; conditions: E. coli DRC41 growth, higher = more signal, called active from +8 up or from −8 down
[17] = probe aLefty2 binding to arrayed compounds – biochemical, biotinylated probe, 635/667 nm fluorescence, primary screen (AID 1094); conditions: small-molecule microarray, higher = more signal;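 note: score merges spot fluorescence near 667 nm with spot signal-to-noise ratio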
[18] = system: Noggin (protein binding on small-molecule microarray); experiment: small molecules binding Noggin protein – biochemical, 635/667 nm fluorescence, primary screen (AID 1095); conditions: 635 nm fluorescence, higher = more signal;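 note: score merges 667 nm feature fluorescence with signal to noise over triplicate slides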
[19] = target: Neurogenic locus notch homolog protein 3 (Homo sapiens) (UniProt Q9UM47); experiment: small molecules binding NOTCH3 protein – biochemical, 635/667 nm fluorescence, primary screen (AID 1096); conditions: small-molecule microarray, 635 nm fluorescence, higher = more signal
Chain of Neurogenic locus notch homolog protein 3 (Homo sapiens) (Q9UM47 whole entry, looked up): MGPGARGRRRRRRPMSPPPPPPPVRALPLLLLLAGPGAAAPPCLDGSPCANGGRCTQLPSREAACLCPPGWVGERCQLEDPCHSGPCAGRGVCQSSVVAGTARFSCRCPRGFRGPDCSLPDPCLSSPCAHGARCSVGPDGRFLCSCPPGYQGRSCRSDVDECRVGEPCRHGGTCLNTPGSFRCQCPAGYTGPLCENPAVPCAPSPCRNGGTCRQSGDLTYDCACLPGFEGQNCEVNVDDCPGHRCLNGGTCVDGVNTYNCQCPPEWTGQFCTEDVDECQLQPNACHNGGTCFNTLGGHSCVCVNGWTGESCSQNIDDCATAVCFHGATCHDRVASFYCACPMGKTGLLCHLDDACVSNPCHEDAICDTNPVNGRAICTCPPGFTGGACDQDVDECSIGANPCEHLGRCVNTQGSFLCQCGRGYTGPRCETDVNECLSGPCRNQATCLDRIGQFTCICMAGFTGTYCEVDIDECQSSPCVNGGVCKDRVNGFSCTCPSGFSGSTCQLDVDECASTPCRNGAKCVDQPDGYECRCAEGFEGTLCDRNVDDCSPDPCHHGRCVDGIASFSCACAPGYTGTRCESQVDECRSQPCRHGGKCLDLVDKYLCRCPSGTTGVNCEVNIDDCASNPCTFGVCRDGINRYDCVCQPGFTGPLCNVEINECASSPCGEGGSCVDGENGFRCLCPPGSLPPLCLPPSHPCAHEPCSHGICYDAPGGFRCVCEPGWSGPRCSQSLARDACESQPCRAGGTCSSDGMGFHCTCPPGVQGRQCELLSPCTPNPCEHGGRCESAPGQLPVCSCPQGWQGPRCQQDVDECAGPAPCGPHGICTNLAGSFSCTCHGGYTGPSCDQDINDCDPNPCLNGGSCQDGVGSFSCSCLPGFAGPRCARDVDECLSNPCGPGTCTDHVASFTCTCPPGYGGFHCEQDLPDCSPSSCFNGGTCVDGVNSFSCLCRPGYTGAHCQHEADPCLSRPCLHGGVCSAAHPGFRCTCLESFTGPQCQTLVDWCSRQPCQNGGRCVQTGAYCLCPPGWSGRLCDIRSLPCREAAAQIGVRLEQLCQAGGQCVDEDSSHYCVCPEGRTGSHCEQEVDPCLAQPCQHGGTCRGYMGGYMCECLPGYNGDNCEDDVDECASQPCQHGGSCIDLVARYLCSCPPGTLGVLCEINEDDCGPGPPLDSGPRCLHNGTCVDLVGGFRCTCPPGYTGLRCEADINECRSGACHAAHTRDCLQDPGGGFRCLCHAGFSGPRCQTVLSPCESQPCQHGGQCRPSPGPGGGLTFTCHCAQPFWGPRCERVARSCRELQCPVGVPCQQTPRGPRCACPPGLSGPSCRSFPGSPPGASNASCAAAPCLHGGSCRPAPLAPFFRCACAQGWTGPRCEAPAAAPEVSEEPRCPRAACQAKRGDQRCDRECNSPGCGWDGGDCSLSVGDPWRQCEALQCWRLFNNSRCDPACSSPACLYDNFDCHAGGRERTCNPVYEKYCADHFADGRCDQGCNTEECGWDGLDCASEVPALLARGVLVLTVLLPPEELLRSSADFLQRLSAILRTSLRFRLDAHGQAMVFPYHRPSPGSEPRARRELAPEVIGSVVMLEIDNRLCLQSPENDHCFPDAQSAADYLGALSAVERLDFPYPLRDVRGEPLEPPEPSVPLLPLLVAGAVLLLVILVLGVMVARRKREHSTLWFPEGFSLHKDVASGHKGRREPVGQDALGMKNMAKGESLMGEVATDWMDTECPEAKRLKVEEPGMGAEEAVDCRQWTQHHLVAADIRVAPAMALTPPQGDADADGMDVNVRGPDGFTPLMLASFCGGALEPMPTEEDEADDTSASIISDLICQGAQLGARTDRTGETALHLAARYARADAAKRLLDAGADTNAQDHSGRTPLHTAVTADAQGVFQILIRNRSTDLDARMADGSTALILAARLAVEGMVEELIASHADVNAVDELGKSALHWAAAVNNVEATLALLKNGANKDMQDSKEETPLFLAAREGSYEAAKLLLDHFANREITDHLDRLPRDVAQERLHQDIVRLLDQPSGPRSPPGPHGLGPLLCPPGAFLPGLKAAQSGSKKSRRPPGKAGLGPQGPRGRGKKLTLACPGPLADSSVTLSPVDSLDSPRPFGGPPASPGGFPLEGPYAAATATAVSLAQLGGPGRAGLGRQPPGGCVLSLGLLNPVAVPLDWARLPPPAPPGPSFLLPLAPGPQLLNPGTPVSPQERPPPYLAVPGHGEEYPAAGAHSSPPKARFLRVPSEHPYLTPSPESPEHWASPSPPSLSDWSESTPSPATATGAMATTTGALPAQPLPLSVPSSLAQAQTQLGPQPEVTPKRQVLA

[20] = probe aEGFR binding to arrayed compounds – biochemical, biotinylated probe, 635/667 nm fluorescence, primary screen (AID 1097); conditions: small-molecule microarray, higher = more signal;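 note: probe is a biotinylated anti-EGFR antibody binding compounds printed on slides; score combines fluorescence near 667 nm and signal to noise of each spot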

## CO[C@H]1O[C@H](CO)[C@@H](OC(=O)Nc2ccc3c(c2)OCO3)[C@@H]2OC(=O)[C@@H](Cc3ccccc3)C/C=C/C[C@H](Cc3ccccc3)C(=O)O[C@@H]12
[1]
  composite z-score: -0.276
[2]
  composite z-score: -0.0172
[3]
  composite z-score: 0.0631
[4]
  composite z-score: 0.984
[5]
  composite z-score: 1.12
[6]
  composite z-score: 0.995
[7]
  composite z-score: 0.976
[8]
  z-score: -0.277 (inactive)
[9]
  composite z-score: 0.508
[10]
  composite z-score: 0.0373
[11]
  composite z-score: 1.48
[12]
  z-score: 1.17 (inactive)
[13]
  z-score: 0.78 (inactive)
[14]
  z-score: 2.27 (inactive)
[15]
  composite z-score: 1.29
[16]
  z-score: 0.156 (inactive)
[17]
  composite z-score: -0.0562
[18]
  composite z-score: 0.566
[19]
  composite z-score: 0.887
[20]
  composite z-score: 0.0528

## COC(=O)[C@H](Cc1ccc(O)cc1)N1CC2=CCCC=C[C@@H]2[C@H]1[C@H](O)Cc1ccccc1
[1]
  composite z-score: -0.565
[2]
  composite z-score: -0.214
[3]
  composite z-score: -0.124
[4]
  composite z-score: 0.288
[5]
  composite z-score: 0.35
[6]
  composite z-score: 0.166
[7]
  composite z-score: 0.324
[8]
  z-score: -0.106 (inactive)
[9]
  composite z-score: 0.166
[10]
  composite z-score: -0.132
[11]
  composite z-score: 1.13
[12]
  z-score: -0.662 (inactive)
[13]
  z-score: -2.3 (inactive)
[14]
  z-score: -1.03 (inactive)
[15]
  composite z-score: 0.616
[16]
  z-score: 0.65 (inactive)
[17]
  composite z-score: -0.29
[18]
  composite z-score: 0.191
[19]
  composite z-score: -0.0213
[20]
  composite z-score: -0.112

## COCCCNC(=O)[C@@H]1c2ccccc2C(=O)N(Cc2cc(C(F)(F)F)cc(C(F)(F)F)c2)[C@H]1c1ccc(CO)cc1
[1]
  composite z-score: -0.468
[2]
  composite z-score: 0.668
[3]
  composite z-score: -0.182
[4]
  composite z-score: -0.568
[5]
  composite z-score: -0.0254
[6]
  composite z-score: 0.686
[7]
  composite z-score: 0.887
[8]
  z-score: 0.309 (inactive)
[9]
  composite z-score: 1.49
[10]
  composite z-score: -0.34
[11]
  composite z-score: -0.217
[12]
  z-score: 0.109 (inactive)
[13]
  z-score: 0.144 (inactive)
[14]
  z-score: -0.405 (inactive)
[15]
  composite z-score: 0.928
[16]
  z-score: 0.329 (inactive)
[17]
  composite z-score: -0.164
[18]
  composite z-score: -0.441
[19]
  composite z-score: -0.305
[20]
  composite z-score: 0.45

## COCCOC(=O)N1C(=O)[C@@]2(c3cc(C#CC4=CCCCC4)ccc31)[C@H](C(=O)N1CCc3cc(OC)c(OC)cc3C1)[C@H]1C(=O)O[C@H](c3ccccc3)[C@H](c3ccccc3)N1[C@@H]2c1ccc(O)cc1
[1]
  composite z-score: -0.0908
[2]
  composite z-score: 0.271
[3]
  composite z-score: 0.0216
[4]
  composite z-score: 1.15
[5]
  composite z-score: 1.5
[6]
  composite z-score: 1.79
[7]
  composite z-score: 1.25
[8]
  z-score: -0.514 (inactive)
[9]
  composite z-score: 0.153
[10]
  composite z-score: 0.0515
[11]
  composite z-score: 1.5
[12]
  z-score: 1.68 (inactive)
[13]
  z-score: 0.94 (inactive)
[14]
  z-score: 2.7 (inactive)
[15]
  composite z-score: 2.68
[16]
  z-score: 0.951 (inactive)
[17]
  composite z-score: 1.08
[18]
  composite z-score: 0.552
[19]
  composite z-score: 1.16
[20]
  composite z-score: 0.657

## CC(C)C[C@@H]1NC(=O)C([C@@H](C)OCc2ccccc2)NC(=O)[C@@]23C(=O)N[C@@H](Cc4ccccc4)C2[C@H](C)[C@@]2(C)O[C@H]2C3/C=C/CC/C=C/CNC1=O (stereo not given in full)
[1]
  composite z-score: -0.38
[2]
  composite z-score: 0.924
[3]
  composite z-score: -0.0841
[4]
  composite z-score: 0.379
[5]
  composite z-score: 0.319
[6]
  composite z-score: 1.11
[7]
  composite z-score: 0.979
[8]
  z-score: 1.49 (inactive)
[9]
  composite z-score: 0.0793
[10]
  composite z-score: -0.353
[11]
  composite z-score: 1.55
[12]
  z-score: -0.404 (inactive)
[13]
  z-score: -1.07 (inactive)
[14]
  z-score: -1.28 (inactive)
[15]
  composite z-score: 1.82
[16]
  z-score: 0.957 (inactive)
[17]
  composite z-score: -0.129
[18]
  composite z-score: 1.18
[19]
  composite z-score: 0.767
[20]
  composite z-score: -0.0512
